Hits are enriched below; roughly 1.2% of the tested compounds scored in any of these assays.
Y pestis TopoI: blocks Yersinia pestis topoisomerase I activity; 0.064% of 360,000 active; activity, % at 10 µM; Y. pestis Topo-I cleavage product accumulation, plate reader; in the data active = activity above about 50%, passing the limit was not always enough
PfHsp40 yeast: restores yeast growth despite PfHsp40 toxicity; S. cerevisiae expressing PfHsp40, growth rescue, ATP luminescence; growth rescue, % at 12.5 µM; 0.68% of 340,000 active; in the data active = growth rescue above about 28%, passing the limit was not always enough;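 note: yeast W303a lacking pdr1 and pdr3 grown in galactose medium; growth measured after three days at 30 °C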
TcdB inh: inhibitors of Clostridioides difficile toxin B glycohydrolase; P18177; TcdB glycohydrolase enzymatic assay, plate reader; inhibition, % at 9.99 µM; 0.24% of 350,000 active; in the data active = inhibition above about 10%
FadD28 binding: M. tuberculosis FadD28 bisubstrate binding inhibition; FadD28 bisubstrate probe binding, fluorescence polarization; inhibition, % at 12.5 µM; 0.22% of 360,000 active; in the data active = inhibition above about 8.5%, passing the limit was not always enough
PrP UTR inh: inhibition of PrP 5' UTR reporter expression | inhibition, % (test concentration not listed) | 0.35% of 340,000 active | cell-based PrP 5' UTR mRNA reporter, plate reader; in the data active = inhibition above about 52%; note: 0 = median of the neutral control wells
Mtb BioA inh: inhibitors of Mycobacterium tuberculosis BioA enzyme; inhibition, % at 9.99 µM; purified M. tuberculosis BioA enzyme, plate reader; 0.096% of 360,000 active; in the data active = inhibition above about 40%
The depositor's hits bear a star.

`CCOc1ccc(-n2c(O)c(/C=N/NC(=O)C3COc4ccccc4O3)c3ccccc3c2=O)cc1` (stereo not given) gave Y pestis TopoI -4, PfHsp40 yeast 303*, FadD28 binding inconclusive, PrP UTR inh -28 and Mtb BioA inh 2.
`O=C(O)C[C@H]1CC[C@H](NC(=O)Nc2cc(F)ccc2F)[C@@H](CO)O1` gave TcdB inh 1 and Mtb BioA inh -1.
COc1ccccc1C(=O)NNC(=S)NC(=O)c1cc(OC)c(OC)c(OC)c1 was read as Y pestis TopoI 8, PfHsp40 yeast 62*, TcdB inh 2, FadD28 binding -2 and PrP UTR inh -9.
For CCC(C)NC(=O)CSc1nc2cc(S(=O)(=O)N3CCOCC3)ccc2n1CC (stereo not given) the results were Y pestis TopoI 2, PfHsp40 yeast 1, TcdB inh 11*, FadD28 binding -2 and PrP UTR inh -8.
Screening COc1ccccc1-c1sc2cc3c(cc2c1-c1ccc(OCCN2CCCCC2)cc1)OCO3 returned Y pestis TopoI -5, PfHsp40 yeast 43*, TcdB inh 1, FadD28 binding -10, PrP UTR inh -23 and Mtb BioA inh -1.
For COc1cc2c(cc1NC(=O)Nc1ccc(C)cc1)oc1ccccc12 the results were Y pestis TopoI -15, PfHsp40 yeast 23, FadD28 binding -4, PrP UTR inh -17 and Mtb BioA inh -2.
For C/C=C/c1ccc2c(c1)O[C@@H](CN(C)C)[C@H](C)CN([C@@H](C)CO)S2(=O)=O the results were TcdB inh -1 and Mtb BioA inh 0.
C[C@@H]1CCCCO[C@@H](CN(C)S(=O)(=O)c2ccc(Cl)cc2)[C@@H](C)CN([C@H](C)CO)C(=O)c2cc(NS(C)(=O)=O)ccc2O1 was read as TcdB inh 0 and Mtb BioA inh 2.
Screening O=C(C[C@H]1CC[C@@H](NC(=O)c2ccncc2)[C@@H](CO)O1)Nc1ccc(-c2ccccc2)cc1 returned TcdB inh 1.
For Cc1cccc(C(=O)NC(=S)NNC(=O)c2ccccc2Cl)c1 the results were Y pestis TopoI -1, PfHsp40 yeast 64*, TcdB inh 6, FadD28 binding -1 and PrP UTR inh -11.
Screening CC(C)NC(=O)N(C)C[C@H]1Oc2ncc(C#CC3(O)CCCC3)cc2C(=O)N([C@H](C)CO)C[C@H]1C returned TcdB inh 0 and Mtb BioA inh -3.
`O=C(C[C@@H]1C[C@@H]2c3cc(NC(=O)Nc4ccccc4)ccc3O[C@@H]2[C@H](CO)O1)NCc1ccccn1` gave TcdB inh 1 and Mtb BioA inh -3.
Screening CC(OC(=O)c1cc2sccc2n1C)C(=O)NCC1CCCO1 (stereo not given) returned Y pestis TopoI -1, PfHsp40 yeast 106*, TcdB inh 0, FadD28 binding -1, PrP UTR inh 1 and Mtb BioA inh -1.
`CC1CCC2C(C)C(=O)OC3OC4(C)CCC1C32OO4` (stereo not given) gave Y pestis TopoI 4, PfHsp40 yeast 137*, TcdB inh 2, FadD28 binding -1, PrP UTR inh -25 and Mtb BioA inh -1.
`CO[C@H]1CN(C)C(=O)c2cccc(C#N)c2OC[C@@H]2O[C@H](CC[C@H]2OC)CCN(C)C(=O)[C@@H]1C` gave TcdB inh -1 and Mtb BioA inh -1.
Screening Cc1cc(O)ccc1N=Cc1c(C(F)(F)F)[nH][nH]c1=O returned Y pestis TopoI 7, PfHsp40 yeast 0, TcdB inh 15*, FadD28 binding 1 and PrP UTR inh -19.
CNC(=O)Oc1cccc(-c2cn3cc(Cl)ccc3n2)c1 was read as Y pestis TopoI 2, PfHsp40 yeast -1, FadD28 binding 1 and PrP UTR inh -4.
For COc1cccc(NC(=O)C/C(C)=N/NC(=O)c2ccccc2Cl)c1 the results were Y pestis TopoI -3, PfHsp40 yeast 39*, TcdB inh -2, FadD28 binding -3, PrP UTR inh -24 and Mtb BioA inh 3.
`CC(Sc1nc2ccccc2n1C)C(=O)Nc1ccc(N2CCOCC2)cc1` (stereo not given) gave Y pestis TopoI 10, PfHsp40 yeast 0, TcdB inh 13*, FadD28 binding -2 and PrP UTR inh -21.
Screening CC(=O)N1c2c(cc(Br)cc2S(=O)(=O)N2CCN(c3ccccn3)CC2)CC1C (stereo not given) returned Y pestis TopoI 33, PfHsp40 yeast 52*, FadD28 binding 3, PrP UTR inh -13 and Mtb BioA inh 0.
Screening O=C(N/N=C/c1sc2ccccc2c1O)c1cccc2ccccc12 returned Y pestis TopoI 4, PfHsp40 yeast 32*, FadD28 binding 7 and PrP UTR inh 18.
N#Cc1c2ccc(OCC(=O)NCc3ccco3)cc2n2ccccc12 was read as Y pestis TopoI -9, PfHsp40 yeast 0, TcdB inh 1, FadD28 binding 2, PrP UTR inh -9 and Mtb BioA inh -3.
Screening Cc1nc2ccccc2nc1OCC(=O)Nc1ccc(F)cc1 returned Y pestis TopoI 0, PfHsp40 yeast 0, TcdB inh 12*, FadD28 binding -1 and PrP UTR inh -8.
Screening O=C(N/N=C/c1c(O)n(Cc2ccccc2)c(=O)c2ccccc12)c1cccnc1 returned Y pestis TopoI -1, PfHsp40 yeast 431*, TcdB inh -3, FadD28 binding 11* and PrP UTR inh 0.
`Cc1ccc2c(C)c3ccc4ccccc4c3c[n+]2c1` gave Y pestis TopoI -33, PfHsp40 yeast 368*, TcdB inh 11*, FadD28 binding -4 and PrP UTR inh -19.
Cc1ccc(C)c(CN2C(=O)COc3ccc(C(=O)c4ccccc4C(=O)O)cc32)c1 was read as Y pestis TopoI 3, PfHsp40 yeast 0, TcdB inh 14*, FadD28 binding 1 and PrP UTR inh -1.
Screening CCN=c1scc(-c2ccco2)n1/N=C/c1ccc(O)cc1 returned Y pestis TopoI -7, PfHsp40 yeast 1, FadD28 binding -4, PrP UTR inh -61 and Mtb BioA inh 0.
Screening C[C@H]1CN([C@@H](C)CO)S(=O)(=O)c2ccc(/C=C/c3ccccc3)cc2O[C@@H]1CN(C)Cc1cncnc1 returned TcdB inh 0 and Mtb BioA inh 1.
Screening COc1cccc(C2CC(c3ccc(C)cc3)Nc3nc(N)nn32)c1 (stereo not given) returned Y pestis TopoI -10, PfHsp40 yeast 0, TcdB inh 0, FadD28 binding 0, PrP UTR inh -2 and Mtb BioA inh -4.
CN1CCN(C2CCN(c3ccc(Nc4nnc(Cl)c(Nc5ccccc5S(C)(=O)=O)n4)c(OC(CF)CF)c3)CC2)CC1 was read as Y pestis TopoI -32, PfHsp40 yeast 329*, TcdB inh -28, FadD28 binding -2, PrP UTR inh -26 and Mtb BioA inh 0.
COc1ccc(NC(=O)N[C@@H]2C=C[C@@H](CC(=O)NC3CCC3)O[C@H]2CO)cc1 was read as TcdB inh 0 and Mtb BioA inh -2.

Screens as filed in PubChem.
